Bioassay records as filed in PubChem.
This is a sample that favours compounds with a hit; in the whole collection about 11% have one here.
USP30 block = inhibitors of human USP30 deubiquitinase. purified USP30, Ub-rhodamine cleavage fluorescence. inhibition, % at 25 µM. Ubiquitin carboxyl-terminal hydrolase 30 (Homo sapiens), Q70CQ3. 5.3% of 47,000 active. AID 1645860, 2021
USP17 block = inhibitors of human USP17 deubiquitinase; Ubiquitin carboxyl-terminal hydrolase 17-like protein 5 (Homo sapiens), A8MUK1; purified USP17, Ub-rhodamine cleavage fluorescence, 3 h; inhibition, % at 50 µM; 6.5% of 47,000 active; AID 1645855, 2021
USP28 inh = inhibitors of human USP28 deubiquitinase | 3% of 47,000 active | purified USP28, Ub-rhodamine cleavage fluorescence, 30 min | AID 1645857, 2021 | inhibition, % at 25 µM | Ubiquitin carboxyl-terminal hydrolase 28 (Homo sapiens), Q96RU2
OTUD3 inh = inhibitors of human OTUD3 deubiquitinase. purified OTUD3, Ub-rhodamine fluorescence, 2 h. 0.7% of 47,000 active. AID 1645858, 2021. inhibition, % at 25 µM
A number is an active result. Cut-off read from the data, not from the text of the source: active = inhibition above about 30%; inactive = the rest.

For Cc1ccc(S(=O)(=O)N2CCN(c3c(C)n(C)c(=O)n(C)c3=O)CC2)cc1C the results were USP30 block 37, USP17 block inactive, USP28 inh inactive and OTUD3 inh inactive.
C=C1CCC[C@]2(C)C[C@H]3OC(=O)C(CN(C)C[C@@H](O)c4cccc(O)c4)[C@H]3C[C@@H]12 (some centres undefined) was read as USP30 block inactive, USP17 block inactive, USP28 inh inactive and OTUD3 inh inactive.
For O=C(c1cc2c(s1)-c1ccsc1CC2)N1CCCCCC1 the results were USP30 block 46, USP17 block 38, USP28 inh inactive and OTUD3 inh inactive.
O=C(CSc1nnc(-c2cccnc2)o1)Nc1cccc(Cl)c1 was read as USP30 block inactive, USP17 block 33, USP28 inh inactive and OTUD3 inh inactive.
For COc1ccc(OC)c(S(=O)(=O)Nc2cccc(-c3nc4cccnc4s3)c2)c1 the results were USP30 block inactive, USP17 block inactive, USP28 inh inactive and OTUD3 inh inactive.
